TEAD-YAP block = TEAD-YAP interaction inhibition; HEK-TIYL cells, TEAD-Gal4/YAP UAS-luciferase luminescence; inhibition, % at 9.12 µM; actives 1.4% (n = 640,000); in the data active = inhibition above about 32%
FBW7 activator = human FBW7 E3 ligase activation, primary screen | actives 0.13% (n = 650,000) | Q969H0 | AID 1259310 | AlphaScreen FBW7–phospho-cyclin E peptide binding, activator screen | normalized activity (activation), % at 26.1 µM; in the data active = normalized activity above about 1.9%;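 note: purified mutant Fbw7 with reduced substrate affinity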
MITF primary = blocks human microphthalmia-associated transcription factor; O75030; AlphaScreen MITF homodimerization, bead proximity signal; inhibition, % at 2.6 µM; actives 0.91% (n = 650,000); AID 1259374; in the data active = inhibition above about 50%
Target sequence (O75030 whole entry, looked up): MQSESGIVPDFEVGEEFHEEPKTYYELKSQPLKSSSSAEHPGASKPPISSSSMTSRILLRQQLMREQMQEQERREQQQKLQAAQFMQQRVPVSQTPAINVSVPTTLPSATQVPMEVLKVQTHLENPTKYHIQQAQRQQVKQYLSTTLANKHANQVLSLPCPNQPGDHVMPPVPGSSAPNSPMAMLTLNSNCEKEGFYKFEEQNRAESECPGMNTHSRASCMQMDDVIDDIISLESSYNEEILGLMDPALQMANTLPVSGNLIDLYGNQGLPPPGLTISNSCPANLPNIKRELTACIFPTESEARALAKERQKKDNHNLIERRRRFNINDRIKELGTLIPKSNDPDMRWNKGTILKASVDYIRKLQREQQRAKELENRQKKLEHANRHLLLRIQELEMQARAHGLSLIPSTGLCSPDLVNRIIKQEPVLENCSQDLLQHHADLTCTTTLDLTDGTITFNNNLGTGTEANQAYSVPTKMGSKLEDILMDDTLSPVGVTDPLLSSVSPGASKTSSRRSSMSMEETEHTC
GPR151 ag = activates the human receptor GPR151; PathHunter beta-arrestin GPR151 cells, luminescence; activation, % at 11.2 µM; actives 1% (n = 650,000); AID 1508602; in the data active = activation above about 4.9%
MITF inh conf = confirmation of human MITF inhibitors. AID 1259372. inhibition, % at 2.6 µM. actives 16% (n = 4,700). AlphaScreen MITF homodimerization, biotin/His-MITF beads. shares compounds with MITF primary;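 active = inhibition above a cutoff derived from the DMSO control wells, cut at about 28% in these data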;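 note: inhibitors lower the bead chemiluminescence by keeping MITF from dimerizing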
AS interf DR = AlphaScreen optical interference, dose response counter-screen. shares compounds with MITF primary. AlphaScreen optical interference counterscreen, cell-free. IC50, µM. actives 6% (n = 480). AID 1259373; call rule not given here
AS interf ctr = optically interferes with AlphaScreen signal; actives 7.6% (n = 4,700); inhibition, % at 2.6 µM; shares compounds with MITF primary; LysRS AlphaScreen counterscreen, signal interference, triplicate;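 active = inhibition above a cutoff derived from the DMSO control wells, cut at about 30% in these data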
Large screens that a line does not name were inactive (follow-up assays come after a bar, where shown). Rows were chosen to be rich in hits. Some 3.5% of all compounds tested hit in one or more screens of this group.

COc1ccc(S(=O)(=O)N2CCN(C3CCCCCCC3)CC2)cc1	none
Cc1ccc(C)n1C(CC(=O)O)c1ccsc1 (centres undefined)	MITF primary 80 | MITF inh conf 68 | AS interf DR inactive | AS interf ctr inactive
COc1cc(Nc2nc(Nc3ncccn3)nc3c2ncn3CCN2CCCC2=O)cc(OC)c1OC	none
Cc1cc(C)nc(SCC(=O)OC2CC(C)CCC2C(C)C)n1 (centres undefined)	none
CCOC(=O)c1ccc(NC(=S)NC(=O)/C=C/c2ccco2)cc1	MITF primary 69.1 | MITF inh conf inactive | AS interf ctr inactive
CCOc1ccnc2c1c(=O)n(CC(=O)N1CCCCC1)c(=O)n2C	none
COc1cccc(-n2c(SCC(=O)N3CCc4ccccc43)nnc2-c2cccnc2)c1	none
CCOC(=O)c1sc2nc(CC(=O)OC)nc(NCC3CCCO3)c2c1C (centres undefined)	none
COc1cc(OC)cc(C(=O)N(C)CCc2ccccn2)c1	MITF primary 71 | MITF inh conf inactive | AS interf ctr inactive
CC(C)c1ccccc1OCC(O)CNC1CCN(Cc2ccccc2)C1 (centres undefined)	MITF primary 69.4 | MITF inh conf inactive | AS interf ctr inactive
CC(=O)Nc1ccc(N2C(=O)CC(NCc3ccccc3F)C2=O)cc1 (centres undefined)	none
COc1cc(Nc2nc(NCc3nc4ccccc4[nH]3)c3ncn(-c4ccsc4)c3n2)cc(OC)c1OC	none
Cc1ccc(OCCCN2CCCCC2)c([N+](=O)[O-])c1	MITF primary 86.6 | MITF inh conf inactive | AS interf ctr inactive
CCc1ccc(CN2CCN(C3CCCCCC3)CC2)cc1	MITF primary 79.4 | MITF inh conf inactive | AS interf ctr inactive
COc1ccc(C(=O)N2CCN(C3CCCC(C)C3)CC2)cc1 (centres undefined)	MITF primary 51.9 | MITF inh conf inactive | AS interf ctr inactive
NC(=O)C1CCN(C(=O)Cn2nnc3ccccc3c2=O)CC1	none
COc1ccc(CN2CCCC(C(=O)N3CCCC3)C2)c(OC)c1OC (centres undefined)	MITF primary 93.2 | MITF inh conf inactive | AS interf ctr inactive
CCOC(=O)C1CCCN(Cc2ccc(Br)cc2)C1 (centres undefined)	MITF primary 57 | MITF inh conf inactive | AS interf ctr inactive
Cc1nn(C(=O)C2CCCN2S(=O)(=O)c2ccc(Cl)cc2)c(C)c1Sc1ccc([N+](=O)[O-])cc1 (centres undefined)	MITF primary 67 | MITF inh conf inactive | AS interf ctr inactive
c1ccc(-c2cc(N3CCC4(CC3)OCCO4)nc(-c3ccccn3)n2)nc1	TEAD-YAP block 68, MITF primary 114 | MITF inh conf 116 | AS interf ctr 100
CCOc1ccccc1CN1CCN(S(=O)(=O)c2ccc(Cl)cc2)CC1	MITF primary 61 | MITF inh conf inactive | AS interf ctr inactive
Nc1cccc(-c2ncc(C(=O)NCc3ccccc3)s2)c1	none
COc1cccc(CN2CCN(CC3CC=CCC3)CC2)c1OC (centres undefined)	MITF primary 81 | MITF inh conf inactive | AS interf ctr inactive
CC1CCCC(N2CCN(Cc3ccccc3[N+](=O)[O-])CC2)C1 (centres undefined)	MITF primary 81.7 | MITF inh conf inactive | AS interf ctr inactive
CCN1C(=O)/C(=N\N2C(=O)CSC2=S)c2ccccc21	none
COc1ccc(Br)cc1CN1CCN(C(=O)c2cccs2)CC1	MITF primary 64 | MITF inh conf inactive | AS interf ctr inactive
O=CN1CCN(Cc2coc3c(Cl)cc(Cl)cc3c2=O)CC1	none
CCOc1ccc(/C=c2\sc3nc(=O)c(C)nn3c2=O)cc1OC	none
CCOC(=O)c1cnc(-n2[nH]c(C)c(Cc3ccccc3)c2=O)[nH]c1=O	MITF primary 96 | MITF inh conf 87 | AS interf ctr 100
c1ccc(-n2cnc3c(NC4CC4)nc(Nc4ncccn4)nc32)cc1	none
COc1cc(CN2CCNC(=O)C2CC(=O)NCCN2CCCCC2=O)cc(OC)c1 (centres undefined)	none
O=[N+]([O-])c1ccc(N2CCCc3ccccc32)c([N+](=O)[O-])c1	MITF primary 61.5 | MITF inh conf 46.6 | AS interf ctr 40.5
COc1cc(CN2CCN(Cc3ccccc3C(F)(F)F)CC2)cc(OC)c1OC	MITF primary 73 | MITF inh conf inactive | AS interf ctr inactive
CONC(=O)Nc1ccccc1[N+](=O)[O-]	none
CS/C(CCCNC(C)=O)=C(/C#N)c1nc2ccccc2s1	none
O=C(Cc1ccc(N2CCC(NCCn3ccnc3)CC2)cc1)N1CCCC1	none
C/C(=C\C1=[N+](c2ccccc2)C(C)(O)CS1)Nc1ccccc1 (centres undefined)	none
CCNCc1ccc(OC(C)C)c(OC)c1	none
Brc1ccc(-n2cc(-c3ccccc3)c3c(N4CCC(Cc5ccccc5)CC4)ncnc32)cc1	none
CCCCN1COc2c(cc(Cl)c3cccnc23)C1	TEAD-YAP block 41.4, MITF primary 77.8 | MITF inh conf 72.6 | AS interf ctr 100.3
O=C1N[C@@H](Cc2ccc(Cl)cc2)C(=O)N2CCN(C(=O)NCc3ccccc3)C[C@H]12	MITF primary 73 | MITF inh conf 71 | AS interf DR inactive | AS interf ctr inactive
COCCCNC(=O)/C(C#N)=C/c1ccc(OCC(=O)O)c(OC)c1	MITF primary 61.7 | MITF inh conf 34.7 | AS interf DR inactive | AS interf ctr inactive
CCCNc1nc(Nc2ccc3ncccc3c2)nc2c1ncn2C(C)C	none
Cc1nccn1CCOc1ccc(Cl)cc1	MITF primary 62.9 | MITF inh conf inactive | AS interf ctr inactive
Cc1c(C(=O)O)[nH]c2c1C(=O)CC(c1ccc(Cl)cc1)C2 (centres undefined)	none
CC(=O)c1cccc(NC(=O)COc2ccc(C(C)(C)C)cc2)c1	none
O=C1CC(c2ccc3c(c2)OCO3)c2ccc3ccccc3c2N1 (centres undefined)	none
Fc1ccc(-c2cc(NCCCn3ccnc3)nc(-c3cccnc3)n2)cc1	MITF primary 54.2 | MITF inh conf 31.4 | AS interf ctr 38.6
Cc1ccc(-c2nnc(N3CCN(C(=O)CN4CCCC4)CC3)c3ccccc23)cc1	none
Cc1ccc(N2C(=O)CC(Sc3nc(C)cc(C(F)(F)F)c3C#N)C2=O)cc1 (centres undefined)	none
O=C(CNCc1ccc(F)cc1)Nc1ccccc1N1CCOCC1	MITF primary 63 | MITF inh conf inactive | AS interf ctr inactive
Cc1ccc(NC(=O)CN(C)C(=O)COc2ccc(C)c(C)c2)cc1	none
CC(C)C(=O)N1CCN(CC(O)COc2ccccc2C(C)C)CC1 (centres undefined)	MITF primary 51.9 | MITF inh conf inactive | AS interf ctr inactive
COc1ccc(OC)c(CN2CCN(C(=O)c3cccc(Cl)c3)CC2)c1	MITF primary 66 | MITF inh conf inactive | AS interf ctr inactive
CCC(=O)NNC(=O)CSc1nnc2c3c(C)c(C)sc3nc(C(C)C)n12	none

Screening results deposited in PubChem by The Scripps Research Institute Molecular Screening Center.
